Measured values reported in publication PMC11062922 (Nature Chemical Biology, 2023).
Where two headings read alike, the source gives them in different places.

Test system: IKBKE
Conditions: read-out: apparent Kd, n = 1

**Q.** With Lestaurtinib as the substance, how does the potency estimated from few doses (compound concentrations:100 nM and 1000 nM (sheet 'Lestaurtinib' of Supplementary Table 1),run:Lestaurtinib_02339_R2,Plate:MR001) read?
**A.** Its potency estimated from few doses is 585 nM.

**Q.** And the potency estimated from few doses (compound concentrations:100 nM and 1000 nM (sheet 'Lestaurtinib' of Supplementary Table 1),run:Lestaurtinib_02364_R1,Plate:MR002)?
**A.** Its potency estimated from few doses is 769 nM.

**Q.** And the potency estimated from few doses (compound concentrations:100 nM and 1000 nM (sheet 'Lestaurtinib' of Supplementary Table 1),run:Lestaurtinib_02364_R2,Plate:MR002)?
**A.** Its potency estimated from few doses is 896 nM.

**Q.** What about the potency estimated from few doses (compound concentrations:100 nM and 1000 nM (sheet 'Lestaurtinib' of Supplementary Table 1),run:Lestaurtinib_02364_R3,Plate:MR002) of the same substance?
**A.** The potency estimated from few doses was 647 nM.

**Q.** And the potency estimated from few doses (compound concentrations:100 nM and 1000 nM (sheet 'Lestaurtinib' of Supplementary Table 1),run:Lestaurtinib_02367_R1,Plate:MR003)?
**A.** Its potency estimated from few doses is 711 nM.

**Q.** What about the potency estimated from few doses (compound concentrations:100 nM and 1000 nM (sheet 'Lestaurtinib' of Supplementary Table 1),run:Lestaurtinib_02367_R2,Plate:MR003) of the same substance?
**A.** The potency estimated from few doses was 972 nM.

**Q.** And the potency estimated from few doses (compound concentrations:100 nM and 1000 nM (sheet 'Lestaurtinib' of Supplementary Table 1),run:Lestaurtinib_02381_R1,Plate:MR004)?
**A.** Its potency estimated from few doses is 695 nM.

**Q.** What about the potency estimated from few doses (compound concentrations:100 nM and 1000 nM (sheet 'Lestaurtinib' of Supplementary Table 1),run:Lestaurtinib_02381_R2,Plate:MR004) of the same substance?
**A.** Its potency estimated from few doses is 551 nM.

**Q.** What about the potency estimated from few doses (compound concentrations:100 nM and 1000 nM (sheet 'Lestaurtinib' of Supplementary Table 1),run:Lestaurtinib_02381_R3,Plate:MR004) of the same substance?
**A.** The potency estimated from few doses was 713 nM.

**Q.** And the potency estimated from few doses (compound concentrations:100 nM and 1000 nM (sheet 'Lestaurtinib' of Supplementary Table 1),run:Lestaurtinib_02407_R3,Plate:MR005)?
**A.** Its potency estimated from few doses is 883 nM.

**Q.** And the potency estimated from few doses (compound concentrations:100 nM and 1000 nM (sheet 'Lestaurtinib' of Supplementary Table 1),run:Lestaurtinib_02422_R3,Plate:MR006)?
**A.** Its potency estimated from few doses is 976 nM.

**Q.** And the potency estimated from few doses (compound concentrations:100 nM and 1000 nM (sheet 'Lestaurtinib' of Supplementary Table 1),run:Lestaurtinib_02437_R1,Plate:MR007)?
**A.** Its potency estimated from few doses is 554 nM.

**Q.** And the potency estimated from few doses (compound concentrations:100 nM and 1000 nM (sheet 'Lestaurtinib' of Supplementary Table 1),run:Lestaurtinib_02437_R2,Plate:MR007)?
**A.** The potency estimated from few doses was 807 nM.

**Q.** And the potency estimated from few doses (compound concentrations:100 nM and 1000 nM (sheet 'Lestaurtinib' of Supplementary Table 1),run:Lestaurtinib_02437_R3,Plate:MR007)?
**A.** The potency estimated from few doses was 71.2 nM.

**Q.** What about the potency estimated from few doses (compound concentrations:100 nM and 1000 nM (sheet 'Lestaurtinib' of Supplementary Table 1),run:Lestaurtinib_02438_R1,Plate:MR008) of the same substance?
**A.** The potency estimated from few doses was 861 nM.

**Q.** And the potency estimated from few doses (compound concentrations:100 nM and 1000 nM (sheet 'Lestaurtinib' of Supplementary Table 1),run:Lestaurtinib_02438_R2,Plate:MR008)?
**A.** Its potency estimated from few doses is 834 nM.

**Q.** What about the potency estimated from few doses (compound concentrations:100 nM and 1000 nM (sheet 'Lestaurtinib' of Supplementary Table 1),run:Lestaurtinib_02443_R1,Plate:MR009) of the same substance?
**A.** The potency estimated from few doses was 745 nM.

**Q.** What about the potency estimated from few doses (compound concentrations:100 nM and 1000 nM (sheet 'Lestaurtinib' of Supplementary Table 1),run:Lestaurtinib_02443_R2,Plate:MR009) of the same substance?
**A.** Its potency estimated from few doses is 713 nM.

**Q.** What about the potency estimated from few doses (compound concentrations:100 nM and 1000 nM (sheet 'Lestaurtinib' of Supplementary Table 1),run:Lestaurtinib_02482_R1,Plate:MR011) of the same substance?
**A.** The potency estimated from few doses was 1130 nM.

**Q.** What about the potency estimated from few doses (compound concentrations:100 nM and 1000 nM (sheet 'Lestaurtinib' of Supplementary Table 1),run:Lestaurtinib_02482_R3,Plate:MR011) of the same substance?
**A.** The potency estimated from few doses was 627 nM.

**Q.** What about the potency estimated from few doses (compound concentrations:100 nM and 1000 nM (sheet 'Lestaurtinib' of Supplementary Table 1),run:Lestaurtinib_02487_R2,Plate:MR012) of the same substance?
**A.** Its potency estimated from few doses is 1150 nM.

**Q.** And the potency estimated from few doses (compound concentrations:100 nM and 1000 nM (sheet 'Lestaurtinib' of Supplementary Table 1),run:Lestaurtinib_02487_R3,Plate:MR012)?
**A.** The potency estimated from few doses was 756 nM.

**Q.** What about the potency estimated from few doses (compound concentrations:100 nM and 1000 nM (sheet 'Lestaurtinib' of Supplementary Table 1),run:Lestaurtinib_02496_R1,Plate:MR013) of the same substance?
**A.** Its potency estimated from few doses is 710 nM.

**Q.** What about the potency estimated from few doses (compound concentrations:100 nM and 1000 nM (sheet 'Lestaurtinib' of Supplementary Table 1),run:Lestaurtinib_02496_R2,Plate:MR013) of the same substance?
**A.** The potency estimated from few doses was 695 nM.

**Q.** And the potency estimated from few doses (compound concentrations:100 nM and 1000 nM (sheet 'Lestaurtinib' of Supplementary Table 1),run:Lestaurtinib_02566_R1,Plate:MR014)?
**A.** Its potency estimated from few doses is 877 nM.

**Q.** And the potency estimated from few doses (compound concentrations:100 nM and 1000 nM (sheet 'Lestaurtinib' of Supplementary Table 1),run:Lestaurtinib_02572_R1,Plate:MR015)?
**A.** Its potency estimated from few doses is 756 nM.

**Q.** What about the potency estimated from few doses (compound concentrations:100 nM and 1000 nM (sheet 'Lestaurtinib' of Supplementary Table 1),run:Lestaurtinib_02572_R2,Plate:MR015) of the same substance?
**A.** Its potency estimated from few doses is 857 nM.

**Q.** What about the potency estimated from few doses (compound concentrations:100 nM and 1000 nM (sheet 'Lestaurtinib' of Supplementary Table 1),run:Lestaurtinib_02572_R3,Plate:MR015) of the same substance?
**A.** The potency estimated from few doses was 855 nM.

**Q.** What about the potency estimated from few doses (compound concentrations:100 nM and 1000 nM (sheet 'Lestaurtinib' of Supplementary Table 1),run:Lestaurtinib_02577_R1,Plate:MR016) of the same substance?
**A.** The potency estimated from few doses was 799 nM.

**Q.** What about the potency estimated from few doses (compound concentrations:100 nM and 1000 nM (sheet 'Lestaurtinib' of Supplementary Table 1),run:Lestaurtinib_02577_R2,Plate:MR016) of the same substance?
**A.** Its potency estimated from few doses is 785 nM.

**Q.** What about the potency estimated from few doses (compound concentrations:100 nM and 1000 nM (sheet 'Lestaurtinib' of Supplementary Table 1),run:Lestaurtinib_02577_R3,Plate:MR016) of the same substance?
**A.** Its potency estimated from few doses is 713 nM.

**Q.** And the potency estimated from few doses (compound concentrations:100 nM and 1000 nM (sheet 'Lestaurtinib' of Supplementary Table 1),run:Lestaurtinib_02584_R2,Plate:MR017)?
**A.** Its potency estimated from few doses is 744 nM.

**Q.** And the potency estimated from few doses (compound concentrations:100 nM and 1000 nM (sheet 'Lestaurtinib' of Supplementary Table 1),run:Lestaurtinib_02584_R3,Plate:MR017)?
**A.** The potency estimated from few doses was 935 nM.

**Q.** And the potency estimated from few doses (compound concentrations:100 nM and 1000 nM (sheet 'Lestaurtinib' of Supplementary Table 1),run:Lestaurtinib_02601_R3,Plate:MR018)?
**A.** The potency estimated from few doses was 796 nM.

**Q.** And the potency estimated from few doses (compound concentrations:100 nM and 1000 nM (sheet 'Lestaurtinib' of Supplementary Table 1),run:Lestaurtinib_02606_R1,Plate:MR019)?
**A.** Its potency estimated from few doses is 995 nM.

**Q.** And the potency estimated from few doses (compound concentrations:100 nM and 1000 nM (sheet 'Lestaurtinib' of Supplementary Table 1),run:Lestaurtinib_02624_R2,Plate:MR020)?
**A.** Its potency estimated from few doses is 729 nM.

**Q.** What about the potency estimated from few doses (compound concentrations:100 nM and 1000 nM (sheet 'Lestaurtinib' of Supplementary Table 1),run:Lestaurtinib_02624_R3,Plate:MR020) of the same substance?
**A.** Its potency estimated from few doses is 787 nM.

**Q.** What about the potency estimated from few doses (compound concentrations:100 nM and 1000 nM (sheet 'Lestaurtinib' of Supplementary Table 1),run:Lestaurtinib_02724_R1,Plate:MR021) of the same substance?
**A.** The potency estimated from few doses was 731 nM.
